Source: PMC4336329 (PLoS ONE, 2015)
Screen size: about 310,000 compounds; about 2,200 (0.71%) showed an effect of 50% or more. Effects have a minus sign here. Shown is part of a subset that was picked to be rich in strong results.

Target: human ether-à-go-go-related gene (hERG) potassium channel (human, UniProt Q12809)
Experiment: primary screen, population patch clamp on CHO cells stably expressing hERG; higher = less effect of the substance

Sequence of human ether-à-go-go-related gene (hERG) potassium channel (Q12809 whole entry, looked up): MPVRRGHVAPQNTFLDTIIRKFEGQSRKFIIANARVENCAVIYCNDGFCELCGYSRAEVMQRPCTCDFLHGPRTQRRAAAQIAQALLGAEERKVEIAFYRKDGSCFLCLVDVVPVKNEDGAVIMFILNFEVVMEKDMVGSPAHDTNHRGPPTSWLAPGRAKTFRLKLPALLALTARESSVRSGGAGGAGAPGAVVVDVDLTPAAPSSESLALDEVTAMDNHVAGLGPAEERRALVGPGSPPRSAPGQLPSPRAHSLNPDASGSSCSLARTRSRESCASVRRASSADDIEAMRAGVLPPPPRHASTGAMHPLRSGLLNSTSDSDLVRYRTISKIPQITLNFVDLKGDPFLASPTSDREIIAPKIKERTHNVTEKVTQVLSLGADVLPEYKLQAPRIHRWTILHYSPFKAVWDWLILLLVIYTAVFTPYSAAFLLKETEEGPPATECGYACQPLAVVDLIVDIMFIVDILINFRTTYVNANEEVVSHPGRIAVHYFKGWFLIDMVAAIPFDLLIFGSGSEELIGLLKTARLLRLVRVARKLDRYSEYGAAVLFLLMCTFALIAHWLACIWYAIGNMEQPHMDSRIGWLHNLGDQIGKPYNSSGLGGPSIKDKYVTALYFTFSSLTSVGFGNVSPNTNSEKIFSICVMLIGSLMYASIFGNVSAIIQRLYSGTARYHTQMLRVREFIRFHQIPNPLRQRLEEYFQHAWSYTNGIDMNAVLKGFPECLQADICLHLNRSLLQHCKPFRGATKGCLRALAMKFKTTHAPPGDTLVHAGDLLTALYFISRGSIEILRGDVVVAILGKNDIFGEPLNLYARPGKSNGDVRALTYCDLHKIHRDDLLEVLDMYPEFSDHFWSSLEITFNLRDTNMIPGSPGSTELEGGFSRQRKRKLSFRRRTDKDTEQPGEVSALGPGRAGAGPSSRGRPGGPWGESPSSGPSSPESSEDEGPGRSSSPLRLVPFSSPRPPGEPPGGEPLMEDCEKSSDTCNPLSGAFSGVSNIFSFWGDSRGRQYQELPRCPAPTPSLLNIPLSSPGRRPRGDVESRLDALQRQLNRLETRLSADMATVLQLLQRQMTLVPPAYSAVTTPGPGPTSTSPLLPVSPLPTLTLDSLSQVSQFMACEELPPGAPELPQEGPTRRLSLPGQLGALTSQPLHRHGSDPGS

Row | SMILES | hERG current change (%, negative = inhibition) at 1uM
1 | O=C(Nc1ccccc1N1CCN(C(=O)c2ccc(Cl)cc2)CC1)c1ccc2c(c1)OCO2 | -5.35%
2 | FC(F)(F)c1cccc(N2CCN(C(=S)NCC3CCCO3)CC2)c1 (centres unmarked) | 4.59%
3 | COc1ccccc1OCC(=O)Nc1ccccc1C(=O)NC1CC1 | 1.98%
4 | CCc1ccc(-c2nc(CN3CCC(C(=O)NCc4ccco4)CC3)c(C)o2)cc1 | -51.1%
5 | Cc1ccc(Cn2c(=N)c(C(=O)NC3CCCCC3)cc3c(=O)n4ccccc4nc32)cc1 | -5.62%
6 | Clc1nc(CN2CCCCC2)nc2sc3c(c12)CCCC3 | 7.88%
7 | COc1ccc(/C=N/NC(=O)c2ccccc2[N+](=O)[O-])cc1CN1CCc2cc(OC)c(OC)cc2C1C (centres unmarked) | -10.4%
8 | O=C(c1ccc(Cl)cc1)C1CCCN(C2CCSCC2)C1 (centres unmarked) | -63.4%
9 | CC(C(=O)NC(N)=O)N1C(=O)NC(c2ccccc2)(c2ccccc2)C1=O (centres unmarked) | -0.156%
10 | Cc1ccc(C(=O)/C=C\NCc2ccccc2)cc1 | 7.27%
11 | Cc1cc(N2CCOCC2)n2nc(C)c(-c3ccc(Cl)cc3)c2n1 | 7.28%
12 | Cn1cc([C@@H]2C[C@H]3CN(C4CCCC4)C(=O)[C@]34CCCN24)c(-c2ccccc2)n1 | -0.828%
13 | CC(OC(=O)C(C)Oc1ccccc1)C(=O)Nc1ccc(S(=O)(=O)N2CCCCC2)cc1 (centres unmarked) | 12.9%
14 | Cc1ccc(C(=O)N/C(=C/c2ccc(-c3cccc([N+](=O)[O-])c3)o2)C(=O)NC(C)(C)C)cc1 | -0.682%
15 | Cc1cc(N2C(=O)C(O)=C(C(=O)c3cc4ccccc4o3)C2c2ccc(Cl)cc2)no1 (centres unmarked) | 1.55%
16 | C/C(=N/NC(=O)c1ccco1)c1cccc(NC(=O)c2ccc(C)o2)c1 | -8.71%
17 | CCOC(=O)C1CCN(S(=O)(=O)c2ccc(Br)c(OCC)c2)CC1 | 0.854%
18 | COCCNC(=S)N/N=C/c1ccc([N+](=O)[O-])cc1 | 12%
19 | Cc1cccc(N2CCN(C(=O)Cn3nc(Cc4ccncc4)c4ccccc4c3=O)CC2)c1C | 3.71%
20 | O=C(N/C(=C/c1ccc(F)cc1)C(=O)N1CCCC1)c1ccccc1 | 25.3%

Row | SMILES | hERG current change (%, negative = inhibition) at 1uM
21 | C=CCn1c(SCC(=O)N2CCCC2)nc2c([nH]c3ccccc32)c1=O | 5.21%
22 | COc1ccc2cc(C3(C)NC(=O)N(CC(=O)Nc4c(C)n(C)n(-c5ccccc5)c4=O)C3=O)ccc2c1 (centres unmarked) | 0.395%
23 | COc1ccc(Cn2nnnc2C(c2ccc(C)cc2)N2CCN(C3CCCC3)CC2)cc1.Cl (centres unmarked) | -32.4%
24 | CCOC(=O)C1(CCCc2ccccc2)CCN(Cc2cnc(C)s2)CC1 | -44.7%
25 | COc1ccccc1C(=O)Nc1ccccc1N1CCN(C(=O)c2ccc(Cl)cc2)CC1 | -85.2%
26 | Cn1c(=O)c(C(=O)CN2CCCCC2)c(N)n(Cc2ccccc2)c1=O | 6.17%
27 | Cc1cccc(S(=O)(=O)Nc2ccc(-c3ccc4nncn4n3)cc2)c1 | -85.6%
28 | CCn1nccc1C(=O)Nc1cc(Cl)ccc1Cl | 0.897%
29 | O=C(CSc1nnc(-c2ccc(O)cc2)o1)Nc1cccc(O)c1 | 17.7%
30 | CC(C1CC2CCC1C2)n1c(COc2ccccc2F)nnc1SCC(N)=O (centres unmarked) | -1.9%
31 | COC(=O)C1=C(c2cc3ccccc3o2)C[C@@H]2CC[C@H]1N2C(=O)NC1CCCCC1 | -7.33%
32 | CCOc1ccc(C(=S)N2CCN(C)CC2)cc1 | -84.3%
33 | COc1ccc(Br)c(C(=O)OCC(=O)NC2CCCCCC2)c1 | -1.39%
34 | O=C(COC(=O)c1ccccn1)NC(=O)c1ccccc1 | -5.45%
35 | CCN(C(=S)Nc1ccc(Oc2ccccc2)cc1)c1ccccc1 | 21.1%
36 | CN(c1ccc(OCC(=O)NCc2cccnc2)cc1)S(=O)(=O)c1ccc(Cl)cc1 | -4.28%
37 | CC(C)Cc1cc(CN2CCCC(CO)(Cc3cccc(Cl)c3)C2)[nH]n1 (centres unmarked) | -14.7%
38 | CCOC(=O)N1CCN(C(=O)c2ccc([N+](=O)[O-])cc2Cl)CC1 | 6.8%
39 | COc1cc(Cl)c(CN2CCC(CO)(CCOc3ccccc3)CC2)cc1OC | -85.1%
40 | CCOc1ccc(/C(O)=C2/C(=O)C(=O)N(CCCN3CCOCC3)C2c2ccc(F)cc2)cc1C (centres unmarked) | 16.5%

Row | SMILES | hERG current change (%, negative = inhibition) at 1uM
41 | CC(C)=CCN1CCC(n2nccc2NC(=O)c2ccccc2Cl)CC1 | -43%
42 | CCCCN(CC)C(=O)Cc1ccccc1OC | 18%
43 | Cc1ccc(NC(=O)Nc2cccn(Cc3c(F)cccc3Cl)c2=O)cc1 | 13.2%
44 | Cl.O=C(c1ccccc1)c1coc2ccc(O)c(CN3CCOCC3)c12 | -21%
45 | Nc1c(-c2ccc(Cl)cc2)cnc2c(-c3ccccc3)cnn12 | 18.5%
46 | Cc1ccc(-n2c(C)nnc2SCC(=O)N2CCc3ccccc3C2)cc1 | -19.6%
47 | COc1cccc(CN2CC(C(=O)N3CCN(c4ccc(Cl)cc4)CC3)CCC2=O)c1 (centres unmarked) | -53.3%
48 | CCC(=O)OCC(=O)Nc1ccc([N+](=O)[O-])cc1OC | 9.97%
49 | CNC(=O)/C(=C\C=C\c1ccccc1)NC(=O)c1ccc([N+](=O)[O-])cc1 | -85%
50 | CCCOc1ccc(N2C(=O)CC(NCCNc3ccc([N+](=O)[O-])cn3)C2=O)cc1 (centres unmarked) | -57.8%
51 | CCOC(=O)C1CCCCN1C(=O)CCc1c(C)nc2cc(-c3ccccc3)nn2c1C (centres unmarked) | -14%
52 | COc1ccc(CN2CCC(C(=O)c3ccc(F)cc3)CC2)cc1 | -81%
53 | Cc1ccc(C(=O)N/C(=C\c2ccc(-c3cccc([N+](=O)[O-])c3)o2)C(=O)NCCCN2CCOCC2)cc1 | -74.7%
54 | CC(=O)CCc1ccc(OCCCCN2CCC(Cc3ccccc3)CC2)cc1.O=C(O)C(=O)O | -68.3%
55 | Cl.O=S(=O)(c1ccccc1)N(CC(O)CN1CCCCC1)c1ccccc1 (centres unmarked) | -21%
56 | Cn1c(-c2ccc(F)cc2)cnc1NCc1ccc(C#N)cc1 | -22.9%
57 | Cl.OC(COc1ccc(Br)cc1)CN1CCCC1 (centres unmarked) | 5.23%
58 | Cc1ccc(-n2c(SCC(N)=O)nnc2-c2ccccn2)cc1C | 13%
59 | Br.CCCn1c(=N)n(CC(=O)c2ccc(Cl)c(Cl)c2)c2ccccc21 | -17.7%
